In the library only some 19% were active in any assay of this set; here they are far more common.
HT1080 IDH1KD tx = HT-1080 IDH1 knockdown cell toxicity (counter line). AID 686971. 360,000 tested, 2% active. Potency, µM (doses to about 46.1 µM), without a hit: at the highest dose activity, negative = toxicity, hits mostly cytotoxic. HT-1080 IDH1 knockdown viability, ATP luminescence, 48 h;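 note: potency is the fitted concentration of half-maximal effect; 0% = DMSO wells and -100% = cell-free medium wells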
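CellTiter-Glo luminescence after 48 h compound exposure at 37 degrees C of IDH1-knockdown HT-1080 cells in 5% FBS RPMI. %Activity scaled between DMSO wells and cell-free media wells, with curves fitted and assigned curve classes.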
DT40 TDP1 CPT = growth inhibition of DT40 Tdp1-/-;hTDP1 cells with camptothecin (screen for TDP1 inhibitors). AID 686979. Potency, µM (series often up to 46.2 µM), for inactives: at the top dose activity change, negative = growth inhibition, hits mostly inhibitors. chicken DT40 Tdp1-/-;hTDP1 cells + 20 nM CPT, ATP luminescence, 48 h. 420,000 tested, 12% active; note: potency is the fitted concentration of half-maximal effect; nearly all actives have a fitted effect of over 55% in size
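Chicken DT40 Tdp1-/- cells stably complemented with human TDP1 were seeded at 400 cells/well in medium containing 20 nM camptothecin, exposed to pin-transferred compounds, and grown at 37 °C for at least 48 hr. Viability was read as ATP luminescence.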
HT1080NT lethal = kills 2HG-producing HT-1080-NT fibrosarcoma cells; HT-1080-NT fibrosarcoma viability, CellTiter-Glo ATP luminescence, 48 h; Potency, µM (highest dose often 46.1 µM), for inactives: top-dose activity, negative = less viability, usual class: cytotoxic; 360,000 tested, 1.6% active;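 note: NT is the 2HG producing partner of a matched IDH1 knockdown line; potency is the fitted concentration of half-maximal effect; 0% = DMSO-treated cells and -100% = media-only wells without cells; nearly all actives have a fitted effect of over 55% in size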
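Read-out is CellTiter-Glo luminescence after 10 minutes at room temperature, following 48 hours' compound treatment of HT-1080-NT cells (750 cells/well, RPMI, 5% FBS, 37 degrees C).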
IL1B secr inh = blocks inflammasome-driven IL-1 beta release. THP-1 LPS/ATP IL-1B secretion, AlphaLISA, 16 h; hits give low values. activity change, % at 57.5 µM. 360,000 tested, 4.7% active; in the data active = activity change below about -50%; inconclusive = mostly about -30% to -49%
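THP-1 cells pretreated 1 hr with compounds (up to 57.5 uM final), then stimulated with LPS (250 ng/mL final) plus ATP (1.25 mM final); secreted IL-1B measured by AlphaLISA after 16 hr, decreased signal indicating inhibition.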
DT40 TDP1 no CPT = qHTS for Inhibitors of human tyrosyl-DNA phosphodiesterase 1 (TDP1): qHTS in cells in absence of CPT; DT40 Tdp1-/- hTDP1 cells, no CPT, ATP luminescence, 48 h; Potency, µM (doses to about 46.2 µM), without a hit: top-dose activity change, negative = growth inhibition, hits mostly inhibitors; 420,000 tested, 15% active; AID 686978, 2013; note: potency is the fitted concentration of half-maximal effect; nearly all actives have a fitted effect of over 55% in size
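No-CPT arm: Tdp1-/-;hTDP1 DT40 cells (400/well) plus compounds, incubated ≥48 hr at 37 °C. Readout CellTiter-Glo luminescence.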
The depositor's hits bear a star; i = inactive; ? = inconclusive; nt = no result shown; [ ] = remark or other dose. Unless noted, calls come from the whole dose curve; as a rule, active = well fitted curve in the direction sought with a large enough effect; inconclusive = small, poorly fitted or top-dose-only effect, or another doubt; inactive = no such curve, though single readings can be large; an effect the other way counts as inactive or inconclusive. Unless noted, % is set by controls: 0 for no effect and ±100 for the full control effect.

SMILES	HT1080 IDH1KD tx	DT40 TDP1 CPT	HT1080NT lethal	IL1B secr inh	DT40 TDP1 no CPT
Cc1ccc(S(=O)(=O)Nc2cc3c(cc2C#N)OCO3)cc1C(N)=O	8%	-17%	29%	1	-10%
CC1CCN(C(C)C(=O)Nc2ccc(S(=O)(=O)N3CCCC3)cc2)CC1 (configuration not stated)	2%	-21%	2%	-15	-14%
CC(=O)c1cccc(N(CC(=O)Nc2ccccc2C(=O)N2CCCC2)S(C)(=O)=O)c1	14%	9%	0%	-1	18%
CCOC(=O)Cc1csc(NC(=O)/C=C\c2ccccc2Cl)n1	-2%	-28%	-1%	-26	?
COc1ccc(-c2csc(NC(=S)NC(=O)/C=C/c3ccccc3)n2)cc1Br	-19%	?	-16%	3	23µM*
COc1ccc(/C=C/C(=O)c2cc(F)ccc2OC(=O)c2ccccc2OC)cc1OC	1.3µM*	4.1µM*	1µM*	-100*	4.6µM*
CNC(=O)C1C2C=CC3(O2)C1C(=O)N(C1CC1)C3C(=O)NCc1ccc(OC)cc1 (configuration not stated)	11%	5%	13%	5	5%
COc1ccc(CCNC(=O)Cn2c(=O)n(-c3ccc(C)c(F)c3)c(=O)c3sccc32)cc1OC	8%	9.2µM*	11%	4	15µM*
O=C(NCCc1ccccc1)C1Cc2c(-c3ccc4c(c3)OCO4)ccnc2O1 (configuration not stated)	?	21µM*	?	-1	16µM*
NC(=O)CC(NC(=O)Cc1ccc(Br)cc1)c1ccc(N2CCN(c3ccccc3)CC2)c([N+](=O)[O-])c1 (configuration not stated)	-24%	16µM*	-29%	20	?
Cc1cc(CNC(=O)C(C)n2cc([N+](=O)[O-])cn2)c2ccccc2n1 (configuration not stated)	-11%	?	-28%	13	21µM*
O=S(=O)(c1cccs1)N1CCC(CO)(Cc2cccc(F)c2)CC1	0%	2%	-15%	-2	-28%
CC(C)(C)c1nnc(SCC(=O)Nc2ccc(N3CCCCC3)cc2)n1N	-1%	-24%	-9%	3	-12%
CC1(c2ccccc2)NC(=O)N(CC(=O)Nc2ccc3c(c2)OCO3)C1=O (configuration not stated)	-1%	-13%	-1%	0	-9%
COc1ccc(NC(=O)c2sc3nc(C(F)(F)F)cc(C)c3c2N)cc1OC	nt	1%	nt	nt	-6%
COc1cccc(C(=O)Nc2ccc(NC(=O)c3ccc(C(C)(C)C)cc3)cc2)c1	nt	16µM*	nt	nt	10µM*
c1ccc2c(c1)OCC(CNc1ncnc3sccc13)O2 (configuration not stated)	1.2µM*	1.2µM*	0.73µM*	-12	0.65µM*
CCOc1ccc2c(c1)c(=O)c(C(=O)c1ccc3c(c1)OCO3)cn2Cc1cccc(F)c1	nt	?	nt	nt	23µM*
CCOC(=O)c1c(NC(=O)C(=O)N/N=C/c2ccccc2O)sc2c1CCCCC2	?	2.9µM*	?	40	3.3µM*
CC(C)(C)CC(=O)NC(=S)N1CCCCCC1	?	5%	-29%	3	-6%
Cc1cc(OCC(=O)N2CCC(C(=O)O)CC2)c2c(C)c(C)c(=O)oc2c1	12%	12%	12%	10	12%
N#CC(=C1C=C(Br)C(=NO)C=C1Cl)c1ccc(Cl)cc1	-19%	4.6µM*	-20%	?	2.6µM*
Cc1ccccc1N=Nc1c(O)n(C)c2ccccc12	-8%	?	3%	19	23µM*
COc1ccc(Br)cc1CN(C)C(=O)Cc1ccc(S(=O)(=O)N2CCOCC2)s1	-10%	?	-1%	-2	21µM*
COc1ccc(CCNC(=O)Cn2c(-c3cccs3)cc3cc(F)ccc32)cc1OC	nt	7.3µM*	nt	nt	9.2µM*
SMILES	HT1080 IDH1KD tx	DT40 TDP1 CPT	HT1080NT lethal	IL1B secr inh	DT40 TDP1 no CPT
Cc1c(NC(=O)COC(=O)CCc2c[nH]c3ccccc23)c(=O)n(-c2ccccc2)n1C	4%	12%	22%	6	-3%
COc1cccc2c1O/C(=N\O)C(C(=O)Nc1ccc(C)cc1)C2 (configuration not stated)	15µM*	5.8µM*	?	0	5.2µM*
O=C(CN1CCN(CC(=O)Nc2ccccc2F)CC1)Nc1ccc2c(c1)OCCO2	0%	-21%	2%	15	-30%
FC(F)(F)c1cnc(NNC(=S)Nc2ccccc2)c(Cl)c1	-25%	?	-16%	?	?
COc1ccc(-n2c(=O)c(-c3ccc(Cl)cc3)nc3cnc(N4CCOCC4)nc32)cc1	nt	14%	nt	nt	-12%
Cc1ccccc1C(=O)O/N=C/c1c(N2CCOCC2)n(C)c2ccccc12	2.5µM*	1.5µM*	2.8µM*	37	1.3µM*
Cc1nnc(NC(=O)c2nc(SCc3ccccc3F)ncc2Cl)s1	nt	4%	nt	nt	-8%
COc1ccc(Cl)cc1NC(=O)CSc1nnc(CN2CCOCC2)n1-c1ccc(Cl)cc1	-26%	16µM*	2%[9.24 µM]	0	21µM*
O=[N+]([O-])c1ccc2nc(Cl)nc(-c3ccccc3)c2c1	-3%	12µM*	-2%	-5	7.3µM*
CC(C)(C)n1nnnc1C(c1ccc(Cl)cc1)N(Cc1cccnc1)Cc1ccco1 (configuration not stated)	?	18µM*	?	-24	-25%
COC(=O)C1=C(C)N(c2ccc(C(=O)OC)cc2)C(=O)C1	0%	?	-6%	9	?
Cc1nn(CC(=O)NC(C)c2ccccc2)c(=O)c2ccccc12 (configuration not stated)	9%	-9%	2%	1	-2%
COc1ccc2c(c1OC)OCC2C (configuration not stated)	8%	?	3%	14	18µM*
COc1ccc(CC(=O)Nc2nc(OCCN3CCCC3=O)cnc2-c2cccc(C(F)(F)F)c2)cc1	0%	-12%	-7%	-16	-21%
COC(=O)c1cc(C(=O)N2CCN(c3ncccn3)CC2)cc([N+](=O)[O-])c1	0%	-19%	0%	6	-7%
Cc1cnc(-n2ncc(C(=O)NCC3CCCN(C)C3)c2C)nc1-c1cccs1 (configuration not stated)	nt	-11%[9.04 µM]	nt	nt	-13%
CC(C)CCNc1ncnc2c1cnn2Cc1ccccc1Cl	-10%	29µM*	-17%	-15	?
COc1ccc(CC(=O)N(C)c2ccccc2)cc1S(=O)(=O)N1CCOCC1	-1%	-9%	-5%	-23	-19%
O=C(N/N=C/c1ccc(-c2ccc([N+](=O)[O-])cc2)o1)[C@H]1C[C@@H]1c1ccccc1	11%	?	3%	15	?
